Source: PubChem (The Scripps Research Institute Molecular Screening Center)
ssDAF12 agonist = activators of S. stercoralis DAF-12 nuclear receptor. HEK293 ssDAF-12/GRIP1 lit1-tk-luc reporter, luminescence; % of 3 µM dafachronic acid response. activation, % at 6.8 µM. 370,000 tested, 1% active;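 active = activation above the mean over all tested compounds plus 3 SD, cut at about 0.9% in these data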
DAX1 inh-1 = inhibitors of DAX1 repression of SF-1 activated StAR promoter | HEK293T StAR-luciferase reporter, SF-1/DAX-1 repression relief | inhibition, % at 6.8 µM | 370,000 tested, 1.1% active;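 active = inhibition above the mean over all tested compounds plus 3 SD, cut at about 3.6% in these data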;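 note: higher inhibition means more luminescence from relief of DAX-1 repression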
hcDAF-12 act = H. contortus DAF-12 activation, primary screen. activation, % at 6.8 µM. 370,000 tested, 1.4% active. HEK293 hcDAF-12 lit1-tk-luc reporter, luminescence; 0% DMSO, 100% Δ7-dafachronic acid;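 active = activation above the mean of all tested compounds plus 3 SD, cut at about 5.5% in these data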
DAX1 inh-2 = inhibits human nuclear receptor DAX1; P51843; HEK293 Gal4-DAX1 luciferase reporter, luminescence; inhibition, % at 6.75 µM; 340,000 tested, 0.99% active;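 active = inhibition above the mean over all tested compounds plus 3 SD, cut at about 4.2% in these data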;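 note: inhibition shows as a rise in luminescence from relieved DAX1 repression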
Target sequence (P51843 207-470 limits assumed): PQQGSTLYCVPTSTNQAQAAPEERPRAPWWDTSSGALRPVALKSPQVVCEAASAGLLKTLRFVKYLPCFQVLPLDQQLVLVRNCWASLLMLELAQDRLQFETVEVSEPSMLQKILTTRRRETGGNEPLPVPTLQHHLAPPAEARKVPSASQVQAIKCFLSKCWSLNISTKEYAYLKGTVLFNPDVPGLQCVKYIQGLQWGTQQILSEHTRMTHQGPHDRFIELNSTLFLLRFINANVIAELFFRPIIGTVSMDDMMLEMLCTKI
hgDAF12 agonist = hgDAF-12 agonism, primary luciferase screen; activation, % at 6.8 µM; HEK293 GAL4-hgDAF12 UAS-luciferase reporter, agonist luminescence; normalized to butyrate control; 370,000 tested, 1.8% active;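 active = activation above a cutoff set at the mean of all screened compounds plus 3 SD, cut at about 10% in these data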
hgDAF12 conf = hgDAF-12 agonism, confirmation assay. shares compounds with hgDAF12 agonist. HEK293 GAL4-hgDAF12 luciferase reporter, agonist mode; percent of butyrate response. activation, % at 6.8 µM. 3,300 tested, 80% active;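 active = mean activation over triplicate wells above the hit cutoff derived from the earlier primary screen, cut at about 11% in these data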
LXRb DAF12 ctr = LXR-beta agonism as DAF-12 counter-screen; activation, % at 6.8 µM; 3,300 tested, under 10 active; HEK293 Gal4-LXR luciferase reporter, 24 h; shares compounds with hgDAF12 agonist;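 active = mean activation of the triplicate above a set limit carried over from the primary screen, none filed active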
Numbers stand for hits; 0 = inactive; - = not tested or not shown. Only some compounds are listed: those with a hit (about 4.1% of all), similar ones and a draw of the others.

SMILES	ssDAF12 agonist	DAX1 inh-1	hcDAF-12 act	DAX1 inh-2	hgDAF12 agonist	hgDAF12 conf	LXRb DAF12 ctr
O=C(Nc1ccc(N2CCCCC2)cc1)C(Cl)c1ccccc1 (stereo not drawn)	0	0	0	0	19	0	0
Cc1ccc(OCC(=O)N/N=C\c2ccc(O)c([N+](=O)[O-])c2)c([N+](=O)[O-])c1	0	0	0	0	0	-	-
CSc1cccc(NC(=O)c2cnn3ccccc23)c1	1.7	0	0	0	17.6	19.8	0
CC(=NNC(N)=S)c1ccc2cc3c(cc2c1)OCO3	0	0	0	0	25	13	0
O=C(N/N=C/C1CC=CCC1)c1ccc(Cl)cc1O (stereo not drawn)	1.1	0	0	0	16.0	0	0
CCCCN1CCN(C(=O)c2ccc(CNC(=O)c3cccc(Br)c3)cc2)CC1	0	0	0	-	0	-	-
Cc1occc1C(=O)N/N=C/C(Br)=C/c1ccccc1	0	0	0	0	17	14	0
CCn1cnc2cc(NCc3nc4ccccc4n3Cc3ccccc3)ccc21	0	0	0	0	0	-	-
COc1ccc(-c2noc(C3CCCN(C(=O)Nc4cc(C)cc(C)c4)C3)n2)cc1 (stereo not drawn)	0	0	0	-	0	-	-
c1ccc(C2=Nc3ccccc3NC(c3ccccc3)C2)cc1 (stereo not drawn)	0	0	0	0	14	15	0
O=C(NN=Cc1ccccc1Cl)c1cccc2ccccc12	0	0	0	0	0	-	-
CCOCCn1c(SCC(=O)OCc2ccccc2)nc2c1c(=O)[nH]c(=O)n2C	0	0	0	0	13	0	0
Fc1ccccc1COc1ccc(Br)cc1CNCC1CCCO1 (stereo not drawn)	0	0	0	0	0	-	-
O=C1NC(=Nc2ccccc2)S/C1=C/c1cccs1	0	0	0	0	15	0	0
C[C@H]1Cn2cnc(C(=O)N(C)Cc3ccccc3)c2C(=O)N1	0	0	0	-	30	0	0
OC(c1ccccc1)c1nc(/C=C/c2ccccc2)cs1 (stereo not drawn)	0	0	0	-	16	11	0
N#Cc1ccc(C(=O)Nc2nc3ccccc3[nH]2)cc1	0	0	0	0	16	11	0
Cc1ccc(NC(=O)c2cc(Cl)nc3ccccc23)cc1	0	0	0	0	0	-	-
Clc1ccc2nc(CSCc3ccccc3)cn2c1	0.9	4.0	0	0	19	14	0
O=[N+]([O-])c1ccccc1/C=N/Nc1nccnc1Cl	0	0	0	0	0	-	-
c1ccc(Cn2c(SCc3nc4ccccc4s3)nnc2-c2ccco2)cc1	0	0	0	0	0	-	-
O=C(CSC(=S)N1CCSCC1)c1ccc(Cl)cc1	0	0	0	0	13.3	13.5	0
CCn1c(O)c(/C=C2\C=Nc3ccccc32)sc1=Nc1ccc(C)cc1	0	0	0	0	0	-	-
COC(=O)c1ccc(COn2nnc3ccccc32)cc1	0	0	0	0	17	14	0
COc1cc(/C=N/NC(=O)c2ccccn2)cc2c1OCO2	0	0	0	0	14	0	0
SMILES	ssDAF12 agonist	DAX1 inh-1	hcDAF-12 act	DAX1 inh-2	hgDAF12 agonist	hgDAF12 conf	LXRb DAF12 ctr
Cc1ccc(NC(=S)c2nc3ccccc3s2)cc1	0	0	0	0	0	-	-
Cc1cccc(NC(=O)c2sc3nc(N)c(C#N)cc3c2N)c1	0	0	0	0	21	0	0
CCC(C)NC(=O)Cn1c(COc2ccc(Cl)cc2Cl)nc2ccccc21 (stereo not drawn)	0	0	0	0	16.1	16.8	0
CC(=O)N/C(=C\c1ccccc1)C(=O)OCC(=O)c1ccccc1	0	0	0	0	0	-	-
Cc1ccc(C)c(NC(=O)c2nc(Cl)ccc2Cl)c1	0	0	0	0	14	0	0
CCn1c(O)c(/C=C2\C=Nc3ccccc32)sc1=O	0	0	0	0	14	22	0
O=C(Nc1ccccc1N1CCCCC1)c1ncoc1-c1ccc(F)cc1	0	0	0	0	0	-	-
O=C(c1ccc(-c2ccc(Cl)cc2Cl)o1)N1CCOCC1	0	0	0	4.4	18	12	0
CCOC(=O)[C@]12CCCC=C1N(CCCOC)C(=O)[C@@H]2CC(=O)NCCc1ccccc1OC	0	0	0	-	0	-	-
CC(=O)C1=C(C)N(Cc2ccc(F)cc2)C(=S)NC1c1ccccc1 (stereo not drawn)	0	0	0	-	0	-	-
CNc1nc(-c2ccc3c(c2)CCN3C(=O)c2ccccc2F)cs1	0	3.9	0	0	23.4	18.0	0
COc1cccc(N2CCN(C(=O)CSc3nc4ncccc4[nH]3)CC2)c1	0	0	0	-	0	-	-
Cc1ccc(NC(=O)c2ccc(N3C(=O)C4CC=C(Cl)CC4C3=O)cc2)cc1 (stereo not drawn)	0	0	0	0	0	-	-
COc1ccc(N/C=C/C(=O)c2ccc(Cl)cc2)cc1	0	0	0	0	13	16	0
CCCc1nc2c(c(=O)c3ccccc3n2C)c(=O)n1-c1ccc(F)cc1	0	0	0	0	0	-	-
CN(C(=O)CNC(=O)c1ccccc1OCC(=O)Nc1ccc(I)cc1)c1ccccc1	0	0	0	-	0	-	-
COc1ccc(C(=O)CSc2cc(C)[nH]c(=O)n2)cc1	0	3.7	0	0	14	11	0
CSCCNC(=O)c1ccc(C(C)(C)C)cc1	1.1	0	0	0	16	16	0
O=C(/C=C/c1ccc2c(c1)OCO2)Nc1ccc(Cl)cn1	0	4.3	0	0	15	13	0
CCC(C)c1ccc(OCc2ccc(C(=O)OC)o2)cc1 (stereo not drawn)	1.0	0	0	0	15	18	0
CC(C)CCN(C)C1CCN(C(=O)Nc2ccc(Cl)cc2)CC1	0	0	0	-	0	-	-
O=C(CN1CCCCC1)N=Nc1c(O)[nH]c2ccccc12	0	0	0	0	0	-	-
COc1ccc(CN[C@@H]2CC[C@@]34CCCN3C(=O)CCC[C@H]4C2)cc1OC	0	-	0	-	0	-	-
O=c1nc(N/N=C/c2c[nH]c3ccccc23)cn[nH]1	0	0	0	0	17	13	0
CC1=CC(=C2C(=O)c3ccccc3C2=O)C=C(C)N1Cc1ccco1	0	0	0	0	16	13	0
Nc1ccc(-c2nc3ccccc3s2)cn1	0	0	0	0	14	20	0
CCS(=O)(=O)Nc1ccc2c(c1)C(=O)N(C)[C@@H]1CC[C@H](CC(=O)OC)O[C@H]1CO2	0	0	0	-	0	-	-
CC(C)c1ccc(NC(=O)Nc2cnccn2)cc1	0	0	0	0	16	14	0
CC(C)Oc1cccc(C(=O)NC(=S)Nc2cccnc2)c1	0	0	0	0	0	-	-
